About 83,000 compounds went through this panel and 20% of them were active in at least one assay; those are over-represented in the sample as a whole.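 Step 1: grow cells in 96-well plates. Step 2: add test compound at a single concentration. Step 3: incubate 48 h. Step 4: record percent growth.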 Unmarked numbers belong to inactive results. Activity calls are given as the source filed them. The calls were made as follows: active = growth percent below 10; inactive = the rest.
How the values were obtained:
Experiment in all cases: NCI-60 one-dose screen, 48 h (100 = growth as untreated, 0 = no growth, -100 = all killed)
Conditions in all cases: 10 µM unless noted
SK-MEL-2 melanoma = test system: SK-MEL-2 melanoma
EKVX NSCLC = test system: EKVX NSCLC
SN12C renal = test system: SN12C renal
UO-31 renal = test system: UO-31 renal
TK-10 renal = test system: TK-10 renal
ACHN renal = test system: ACHN renal
CAKI-1 renal = test system: CAKI-1 renal
A498 renal = test system: A498 renal
CCRF-CEM leukemia = test system: CCRF-CEM leukemia
MOLT-4 leukemia = test system: MOLT-4 leukemia
SR leukemia = test system: SR leukemia
RPMI-8226 leukemia = test system: RPMI-8226 leukemia
OVCAR-8 ovarian = test system: OVCAR-8 ovarian
OVCAR-5 ovarian = test system: OVCAR-5 ovarian
OVCAR-4 ovarian = test system: OVCAR-4 ovarian
SK-OV-3 ovarian = test system: SK-OV-3 ovarian
IGROV1 ovarian = test system: IGROV1 ovarian
HS 578T breast = test system: HS 578T breast
NCI/ADR-RES ovarian = test system: NCI/ADR-RES ovarian

Row | Compound | growth (SK-MEL-2 melanoma) | growth (EKVX NSCLC) | growth (SN12C renal) | growth (UO-31 renal) | growth (TK-10 renal) | growth (ACHN renal) | growth (CAKI-1 renal) | growth (A498 renal) | growth (CCRF-CEM leukemia) | growth (MOLT-4 leukemia) | growth (SR leukemia) | growth (RPMI-8226 leukemia) | growth (OVCAR-8 ovarian) | growth (OVCAR-5 ovarian) | growth (OVCAR-4 ovarian) | growth (SK-OV-3 ovarian) | growth (IGROV1 ovarian) | growth (HS 578T breast) | growth (NCI/ADR-RES ovarian)
1 | CC(=O)c1cc(C(=O)N2c3ccccc3Sc3ccccc32)n2ccc3ccccc3c12 | -77.5% (active) | 61.3% | 67.6% | 42.8% | 98.4% | 42.5% | 39.8% | 12.9% | 28% | 49.1% | 16.6% | 50.3% | 32.7% | 69.7% | 73.6% | 48.7% | 49.9% | 16% | 13.4%
2 | Cc1cccc2c3c(sc12)C(c1ccc(F)cc1)C(C#N)=C(/N=C/c1ccc(Cl)cc1)O3 (centres undefined) | -5.29% (active) | 47.8% | 25.5% | 34.6% | 106% | 25.7% | 33.9% | -20.2% (active) | 13.5% | 15.2% | 10.5% | 19.7% | -3.92% (active) | 23.5% | 70% | 34.8% | 22.5% | 1.34% (active) | 2.96% (active)
3 | O=C(CSc1nc2ccccc2c(=O)n1-c1ccccc1)Nc1cccc(C(=O)/C=C/c2ccccc2Cl)c1 | 105% | 99.4% | 102% | 90.7% | 138% | 103% | 95.9% | 116% | 113% | 106% | 89.2% | 68.5% | 99.5% | 108% | 102% | 115% | 107% | 106% | 104%
4 | CCCn1cnc2c(c1=N)C(c1ccc(OC)cc1)c1sc3c(C)cccc3c1O2 (centres undefined) | 36.9% | 40.9% | 19% | 27.2% | 94.2% | 31.8% | 25.8% | -21.4% (active) | 3.52% (active) | 17% | 27% | -3.63% (active) | 23.9% | 32.4% | 75.3% | 49% | 18.4% | 10.5% | 7.35% (active)
5 | COc1cc2oc(-c3cccc(N)c3)cc(=O)c2c(OC)c1OC | 102% | 104% | 96.6% | 80.6% | 96.9% | 103% | 83.5% | 101% | 102% | 106% | 87.2% | 97.8% | 98.7% | 101% | 99.7% | 125% | 107% | 115% | 
6 | CC(=O)N1N=C(c2cccc(-n3cccc3)c2)CC1c1cccc(F)c1 (centres undefined) | 103% | 95.7% | 97.1% | 75.4% | 123% | 101% | 86.5% | 101% | 94.4% | 90.3% | 96.2% | 93.7% | 98.2% | 95.8% | 101% | 97.3% | 96.9% | 91% | 
7 | Cc1cc(-c2ccc(Cl)cc2)n(Cc2nnc(SCC(=O)Nc3ccc(S(N)(=O)=O)cc3)n2-c2ccc([N+](=O)[O-])cc2)n1 | 87% | 75.1% | 82% | 64% | 105% | 79.1% | 71.2% | 84.5% | 79.8% | 54.4% | 72.5% | 64.3% | 88.7% | 98.5% | 86.5% | 112% | 96.9% | 96.7% | 
8 | Cc1ccc(S(=O)(=O)NCCNc2nc(Nc3ccc(N4CCN(C)CC4)cc3)nc3ccsc23)cc1 | 115% | 94.9% | 97.4% | 92.4% | 121% | 106% | 74.6% | 110% | 74.3% | 79.1% | 18.1% | 84.2% | 104% | 113% | 95.1% | 129% | 108% | 89% | 100%
